From PubChem BioAssay (NCI)
This is part of a sample that, as a whole, favours compounds with a hit. Of some 83,000 tested, about 20% had one in any assay.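 A percent growth of 40 corresponds to 60% growth inhibition; 0 means no net growth; -100 means all cells died. Active threshold: below 10.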 Active and inactive are the calls of the source.

Tests used:
Assay in all cases: NCI-60 one-dose screen, 48 h (100 = growth as untreated, 0 = no growth, -100 = all killed)
Conditions in all cases: 10 µM unless noted
NCI-H23 lung = system: NCI-H23 lung
NCI-H226 lung = system: NCI-H226 lung
NCI-H322M lung = system: NCI-H322M lung
HOP-62 NSCLC = system: HOP-62 NSCLC
HOP-92 NSCLC = system: HOP-92 NSCLC
NCI-H522 lung = system: NCI-H522 lung
A549/ATCC NSCLC = system: A549/ATCC NSCLC
786-0 renal = system: 786-0 renal
COLO 205 colon = system: COLO 205 colon
DU-145 prostate = system: DU-145 prostate
K-562 leukemia = system: K-562 leukemia
MALME-3M melanoma = system: MALME-3M melanoma
MDA-MB-231 breast = system: MDA-MB-231 breast
RXF 393 renal = system: RXF 393 renal
SF-268 CNS = system: SF-268 CNS
SF-295 CNS = system: SF-295 CNS
SF-539 CNS = system: SF-539 CNS
UACC-257 melanoma = system: UACC-257 melanoma
M14 melanoma = system: M14 melanoma
NCI-H460 lung = system: NCI-H460 lung

Measured: growth

CCOC(=O)c1ccc2[nH]c(O)c(C(=Nc3ccc(N(C)C(=O)CN4CCN(C)CC4)cc3)c3ccccc3)c2c1
active: NCI-H23 lung -59.3% | HOP-62 NSCLC -5.97% | NCI-H522 lung -48.8% | A549/ATCC NSCLC -20.5% | 786-0 renal -95% | COLO 205 colon -56.3% | DU-145 prostate -9.05% | K-562 leukemia -20.8% | MALME-3M melanoma -88.9% | MDA-MB-231 breast -72.3% | RXF 393 renal -97.7% | SF-268 CNS 7.68% | SF-295 CNS -6.29% | SF-539 CNS -91.1% | UACC-257 melanoma -55.4% | M14 melanoma -78.5%
inactive: NCI-H226 lung 15.5% | NCI-H322M lung 11.7% | HOP-92 NSCLC 30.3%

C#CCOc1cccc(Nc2ncnc3c(NC(=O)C=C)cccc23)c1
inactive: NCI-H23 lung 38.9% | NCI-H226 lung 52% | NCI-H322M lung 54.9% | HOP-62 NSCLC 39% | A549/ATCC NSCLC 27.5% | 786-0 renal 14% | COLO 205 colon 26.3% | MALME-3M melanoma 31.3% | MDA-MB-231 breast 26.3% | SF-268 CNS 20.7% | SF-295 CNS 53.6% | UACC-257 melanoma 33% | M14 melanoma 19.9%
active: HOP-92 NSCLC 9.26% | NCI-H522 lung -5.23% | DU-145 prostate -1.57% | K-562 leukemia 5% | RXF 393 renal -3.19% | SF-539 CNS 5.67%

CC(=O)Cc1nsc(NC(=O)c2cc(-c3cc(Cl)cc(Cl)c3)oc2C)n1
inactive: NCI-H23 lung 101% | NCI-H226 lung 96.3% | NCI-H322M lung 100% | HOP-62 NSCLC 95.9% | HOP-92 NSCLC 105% | NCI-H522 lung 86.6% | A549/ATCC NSCLC 94.3% | 786-0 renal 98% | COLO 205 colon 107% | DU-145 prostate 108% | K-562 leukemia 100% | MALME-3M melanoma 111% | MDA-MB-231 breast 104% | RXF 393 renal 105% | SF-268 CNS 88.1% | SF-295 CNS 99.4% | SF-539 CNS 98.5% | UACC-257 melanoma 89% | M14 melanoma 105%

CCOC(=O)c1[nH]c(=O)c2c(C)nc(-c3ccccc3)cc2c1O
inactive: NCI-H23 lung 105% | NCI-H226 lung 93% | NCI-H322M lung 118% | HOP-62 NSCLC 124% | NCI-H460 lung 102% | HOP-92 NSCLC 78.5% | A549/ATCC NSCLC 101% | 786-0 renal 112% | DU-145 prostate 112% | K-562 leukemia 110% | MALME-3M melanoma 136% | MDA-MB-231 breast 78.8% | RXF 393 renal 112% | SF-268 CNS 106% | SF-295 CNS 110% | SF-539 CNS 106% | UACC-257 melanoma 106% | M14 melanoma 104%

CC(C)c1ccc(COCc2cc(CN3CCCC3)c(O)c3ncccc23)cc1
inactive: NCI-H322M lung 12.2% | COLO 205 colon 18.9% | DU-145 prostate 18.6%
active: NCI-H23 lung 8.78% | NCI-H226 lung -6.04% | HOP-62 NSCLC 2.49% | HOP-92 NSCLC -5.15% | A549/ATCC NSCLC 7.74% | 786-0 renal -15.4% | K-562 leukemia 3.96% | MALME-3M melanoma 8.44% | MDA-MB-231 breast 8.36% | RXF 393 renal 3.03% | SF-268 CNS 8.66% | SF-295 CNS 4.84% | SF-539 CNS -22.1% | UACC-257 melanoma -12.8% | M14 melanoma -6.21%

CN(C)CC(=O)Nc1ccc2ncnc(Nc3ccc(Oc4cccc(C(F)(F)F)c4)c(Cl)c3)c2c1
active: K-562 leukemia 3.41%
inactive: NCI-H23 lung 75.9% | NCI-H226 lung 80.7% | NCI-H322M lung 45.3% | HOP-62 NSCLC 76.5% | HOP-92 NSCLC 37.9% | NCI-H522 lung 67.7% | A549/ATCC NSCLC 47.5% | 786-0 renal 59.4% | COLO 205 colon 35.9% | DU-145 prostate 48.2% | MALME-3M melanoma 69.7% | MDA-MB-231 breast 49.1% | RXF 393 renal 50.6% | SF-268 CNS 61.3% | SF-295 CNS 90.3% | SF-539 CNS 90.8% | UACC-257 melanoma 85.6% | M14 melanoma 59.5%

O=C(Nn1c2c(sc1=Nc1ccccc1)C(=O)c1ccccc1C2=O)c1cc2ccc1CCc1ccc(cc1)CC2
inactive: NCI-H23 lung 30.6% | NCI-H226 lung 51.2% | NCI-H322M lung 99.8% | HOP-62 NSCLC 66.4% | NCI-H460 lung 71.9% | HOP-92 NSCLC 107% | A549/ATCC NSCLC 64% | 786-0 renal 81% | DU-145 prostate 71.7% | K-562 leukemia 77.8% | MDA-MB-231 breast 40% | RXF 393 renal 70.7% | SF-268 CNS 67.7% | SF-295 CNS 87.8% | SF-539 CNS 92.6% | UACC-257 melanoma 62.4%
active: MALME-3M melanoma -69.3% | M14 melanoma 4.14%

O=C(Cn1cc(CN2CCCCCC2)nn1)Nc1ccc2c(ccn2Cc2ccccc2)c1
inactive: NCI-H23 lung 96.4% | NCI-H226 lung 81.5% | NCI-H322M lung 94.8% | HOP-62 NSCLC 80.6% | HOP-92 NSCLC 64% | A549/ATCC NSCLC 92.3% | 786-0 renal 87.8% | COLO 205 colon 88.9% | DU-145 prostate 101% | K-562 leukemia 79.5% | MALME-3M melanoma 91.1% | MDA-MB-231 breast 86% | RXF 393 renal 91.4% | SF-268 CNS 93.6% | SF-295 CNS 99.6% | SF-539 CNS 92.6% | UACC-257 melanoma 101% | M14 melanoma 94.1%

O=C1c2cccc3cccc(c23)C(=O)N1N1C(=O)c2cccc3c(N4CCOCC4)ccc(c23)C1=O
inactive: NCI-H23 lung 89.1% | NCI-H226 lung 95.4% | NCI-H322M lung 94.5% | HOP-62 NSCLC 87.3% | HOP-92 NSCLC 85.6% | A549/ATCC NSCLC 95.5% | 786-0 renal 102% | COLO 205 colon 108% | DU-145 prostate 110% | K-562 leukemia 102% | MALME-3M melanoma 78.8% | MDA-MB-231 breast 76.3% | RXF 393 renal 93.4% | SF-268 CNS 96.2% | SF-295 CNS 90.7% | SF-539 CNS 101% | UACC-257 melanoma 96.7% | M14 melanoma 90%
